Among the data in a collection of fitness landscapes (doi:10.1038/s41467-024-54723-y) are TetR repression strength values, retold here.

In all, about 18,000 sequences were measured (“TetR repression strength (sort-seq, GFP reporter)”: median about 0.23, highest 2% from about 0.68 on). The full list was thinned out, with the highest values kept by preference.

Chain of TetR (class B, Tn10) (P04483 whole entry): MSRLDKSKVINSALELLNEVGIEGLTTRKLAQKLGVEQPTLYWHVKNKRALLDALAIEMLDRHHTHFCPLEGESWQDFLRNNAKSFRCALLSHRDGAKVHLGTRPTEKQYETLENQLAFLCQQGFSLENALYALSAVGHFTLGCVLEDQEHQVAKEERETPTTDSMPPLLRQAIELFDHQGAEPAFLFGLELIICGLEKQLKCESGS

This assay deals with TetR (class B, Tn10) (UniProt P04483). The assay is described as follows: TetR repression strength (sort-seq, GFP reporter) (relative to tetO2 = 1); higher = stronger repression. The conditions noted are these: E. coli. Put shortly:
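E. coli SIG10-MAX carried a low-copy plasmid library with eight randomized operator positions between a constitutive promoter and sfGFP, with TetR constitutively expressed. Cells grew 5 h at 37 °C in LB with 50 µg/mL chloramphenicol, then 10^6 cells were FACS-sorted into 13 fluorescence bins, each Illumina-sequenced. Repression strength is the top bin index plus one minus the read-weighted mean bin, divided by the wild-type operator value. Three independent transformations; variants with ≥30 reads in all replicates and CV ≤0.5 were averaged.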
Take TCCCGTATAGTCGGGGAGA: the TetR repression strength stood at 0.216.
To TCCCGATCAGTAGACGAGA belongs 0.237; to TCCCGAGCAGTTAGAGAGA, 0.202.
The result for TCCCCCTCAGTTTGCGAGA reads 0.518; that for TCCCATCTAGTGGGGGAGA, 0.318; that for TCCCTTTTAGTATACGAGA, 0.242.
The result for TCCCCGGGAGTCCACGAGA reads 0.252.
As for TCCCTATCAGTGGTGGAGA, the TetR repression strength is 0.402.
TCCCTAGTAGTGATCGAGA: the TetR repression strength amounted to 0.37.
For TCCCGGTAAGTAGCTGAGA, the TetR repression strength worked out at 0.208.
The result for TCCCCTATAGTGATAGAGA reads 0.982; that for TCCCAATCAGTGTAAGAGA, 0.74; that for TCCCGGGAAGTTACAGAGA, 0.0346.
Take TCCCCTGCAGTGGGGGAGA: the TetR repression strength stood at 0.225.
As to TCCCTTTCAGTTTGGGAGA, the TetR repression strength came to 0.925.
TCCCATGTAGTGTGGGAGA: the TetR repression strength worked out at 0.203.
To TCCCCGGGAGTGGGCGAGA belongs 0.993; to TCCCGACAAGTAGCTGAGA, 0.187.
For the sequence TCCCGACTAGTCAGGGAGA, the TetR repression strength came out at 0.515.
The result for TCCCGTGTAGTAAGGGAGA reads 0.307; that for TCCCAACAAGTGTTCGAGA, 0.0254; that for TCCCTTAGAGTGAGGGAGA, 0.0732.
TCCCGAGCAGTGATCGAGA: the TetR repression strength turned out to be 0.708.
As for TCCCTAAAAGTGGGAGAGA, the TetR repression strength came out at 0.203.
The result for TCCCTTGAAGTTACCGAGA reads 0.844; that for TCCCATTGAGTTCCGGAGA, 0.115; that for TCCCAGTGAGTTGGAGAGA, 0.303.
To TCCCTGTAAGTATGGGAGA belongs 0.174; to TCCCTTCGAGTTCTCGAGA, 0.207; to TCCCCGACAGTGACCGAGA, 1.08.
As to TCCCTCTTAGTGTGGGAGA, the TetR repression strength was found to be 0.0777.
Sequence TCCCTCGGAGTGGGTGAGA yielded a TetR repression strength of 0.988.
To TCCCGATGAGTCAGTGAGA belongs 0.38.
As to TCCCGTGTAGTGATCGAGA, the TetR repression strength came to 0.209.
Regarding TCCCTTATAGTATCAGAGA, the TetR repression strength turned out to be 0.186.
The result for TCCCTTCTAGTATCGGAGA reads 0.317.
TCCCATACAGTCGTAGAGA yielded a TetR repression strength of 0.0752.
For the sequence TCCCACTGAGTGAGAGAGA, the TetR repression strength was determined as 0.473.
To TCCCGAGCAGTATCGGAGA belongs 0.138.
To TCCCGCTAAGTGCTAGAGA belongs 0.36; to TCCCATTTAGTCGGAGAGA, 0.231; to TCCCGGCCAGTCAAAGAGA, 0.406.
Turning to TCCCAAGAAGTAGGTGAGA, the TetR repression strength stood at 0.23.
On to TCCCCCTGAGTTTATGAGA, for which the TetR repression strength came out at 0.265.
Turning to TCCCGTGGAGTTTCTGAGA, the TetR repression strength was found to be 0.0476.
Take TCCCTGGGAGTAAGGGAGA: the TetR repression strength was found to be 0.28.
Sequence TCCCGCATAGTACCTGAGA gave a TetR repression strength of 0.562.
To TCCCTCTCAGTTATCGAGA belongs 0.603.
To TCCCTCGTAGTCTAAGAGA belongs 0.142; to TCCCCACCAGTGGATGAGA, 1.05.
In the case of TCCCATGCAGTTTGGGAGA, the TetR repression strength amounted to 1.07.
With TCCCTATGAGTGATAGAGA, the TetR repression strength was found to be 0.765.
To TCCCTAGCAGTCTTCGAGA belongs 0.495.
To TCCCGGGAAGTCCTCGAGA belongs 0.985; to TCCCTCTGAGTTTGCGAGA, 0.335.
To TCCCGTTAAGTCGCGGAGA belongs 0.391; to TCCCTATCAGTGAACGAGA, 0.862; to TCCCTATCAGTGACTGAGA, 0.722.
For TCCCTTAAAGTCTAAGAGA, the TetR repression strength was 0.539.
Consider TCCCGTGCAGTAACAGAGA, for which the TetR repression strength stood at 0.
The result for TCCCTAGAAGTCCTAGAGA reads 0.0793; that for TCCCAATGAGTGGGCGAGA, 0.238; that for TCCCTTCAAGTTTCAGAGA, 0.837.
The result for TCCCGATAAGTAGCTGAGA reads 0.921.
